# Measurements as given in PubChem BioAssay (Tox21).
# Records with an inconclusive call do not appear. A number with no mark means an inactive call. Active and inactive are the calls of the source. Calls follow the shape of the dose curve; as a rule, active = well fitted cell-killing curve with a large enough effect in the repeat runs; inconclusive = weak or mixed curves, or effect the other way; inactive = flat fitted curve, though single readings scatter.
# Assay: Human pregnane X receptor (PXR) small molecule agonists, qHTS cell viability counter screen (AID 1346977); also: nearly all actives have a fitted effect of over 50% in size
# Conditions: PXR-Luc HepG2 viability, CellTiter-Fluor, 24 h; series mostly up to 92.4 µM; activity change, negative = cytotoxicity: at the top concentration
# From the text: U.S. Tox21 Program National Center for Advancing Translational Sciences [NCATS] NIH Chemical Genomics Center [NCGC] U.S. Environmental Protection Agency [EPA] National Institutes of Environmental Health Sciences [NIEHS] National Toxicology Program [NTP] U.S. Food and Drug Administration [FDA] Tox21 Assay Overview: The human pregnane X receptor (hPXR) regulates the expression of several drug metabolizing enzymes and induction of these proteins is a major mechanism for developing drug resistance in cancer. One such key enzyme catalyzing the drug metabolism is cytochrome P450 3A4 (CYP3A4). Changes in CYP3A4 expression affect drug metabolism, thereby reducing the therapeutic efficacy and altering toxicological response to a drug and which finally causes adverse drug interaction. To screen Tox21 libraries for compounds that activate hPXR-mediated CYP3A4 gene expression, PXR-Luc HepG2 cells were used. Also cytotoxicity of the compounds was tested in parallel by measuring the cell viability using CellTiter-Fluor assay system in the same wells.
# Tox21 Assay Protocol Summary: PXR-Luc HepG2 cells were dispensed at 2,000 per well in 5uL of assay medium containing 5% charcoal-stripped FBS into white solid bottom 1536-well plates (Corning Life Sciences, Corning, NY) using a Multidrop Combi (Thermo Scientific, Waltham, MA) dispenser. The assay plates were incubated at 37 C and 5% CO2 for 5hr, and then 23nL of compounds dissolved in DMSO and positive control were transferred using a Pintool station (Wako, San Diego, CA). The assay plates were incubated at 37C and 5% CO2 for 24hr. For cytotoxicity read, after 23hr incubation at 37C, 1uL CellTiter-Fluor reagent (Promega Corporation, Madison, WI) was added to each well of the assay plates using Flying Reagent Dispenser (FRD, Aurora Discovery, San Diego, CA). After 1hr incubation at 37C and 5% CO2, the fluorescence signal was quantified using a ViewLux plate reader (PerkinElmer, Shelton, CT).
# % is scaled to controls: 0 for no effect and ±100 for the full control effect; potency is read from the fitted curve at half-maximal effect.
Compound,"activity change, negative = cytotoxicity",Potency
CS(C)(=O)=O,2.11%,–
Cc1ccc2ccc3cccc4ccc1c2c34,1.16%,–
CC(C)(C)c1cc(/C=C2\SC(=N)NC2=O)cc(C(C)(C)C)c1O,–,48.6 µM (active)
CCCCCCCC(C)=O,0.398%,–
CCC(C)(C)c1cc(O)c(C(C)(C)CC)cc1O,-2.41%,–
NC(=O)c1ccccc1N,4.63%,–
ClC/C=C\CCl,6.11%,–
Oc1ccc(-c2ccccc2)c(Cl)c1,-5.88%,–
CCOC(=O)COc1ccc(C)cc1,-0.867%,–
COc1ccccc1C=O,0.21%,–
Cc1cccc(C)n1,4.69%,–
CCCCCCCCCCCCCc1ccccc1,5.23% [at 42.5 µM],–
COc1cccc(O)c1,-1.68%,–
Cc1c(C)n(Cc2ccccc2)c2ccc(C(=O)OCCN(C)C)cc12,–,21.1 µM (active)
CCOC(=O)CN,3.29%,–
CCOC(/C=C(\C)CCC=C(C)C)OCC,-1.36%,–
C/C=C/CO,1.72%,–
CC(=O)OC1CCCCC1,0.714%,–
C[C@@H]1CC[C@H]2C(C)(C)[C@H]3C[C@@]12CC[C@@]3(C)O,4.4%,–
CN(Cc1cc(Br)cc(Br)c1N)C1CCCCC1,-0.973% [at 42.5 µM],–

Compound,"activity change, negative = cytotoxicity",Potency
COc1ccc2sc(C(=O)Nc3nnn[nH]3)c(OC(C)C)c2c1,–,24.2 µM (active)
COc1ccccc1OCCNCC(O)COc1cccc2[nH]c3ccccc3c12 (stereo not given),–,23.7 µM (active)
O=C1c2c(O)ccc([N+](=O)[O-])c2C(=O)c2c([N+](=O)[O-])ccc(O)c21,–,13.6 µM (active)
CCCCCCCCCCCCCCCC,2.76%,–
Cc1cccc(C)c1NC(=O)CN1CCN(CCCC(c2ccc(F)cc2)c2ccc(F)cc2)CC1,–,23.7 µM (active)
C/C=C/C(=O)C1=C(C)CCCC1(C)C,-1.78%,–
CC1CCCCC1,1.17%,–
CCN=C1C=CC(=C(c2ccc(N(CC)CC)cc2)c2ccc(N(CC)CC)cc2)c2ccccc21,–,0.682 µM (active)
CC(C)=CCCC(C)O (stereo not given),-1.06%,–
OCCCc1cccnc1,0.928%,–
O=S(=O)(O)c1cc(S(=O)(=O)O)c2ccc3c(S(=O)(=O)O)cc(S(=O)(=O)O)c4ccc1c2c43,3.17% [at 19 µM],–
SCCCCCCCCS,-1.12%,–
Clc1cccnc1,-2.03%,–
Oc1cc2ccccc2cc1O,-1.72%,–
Cc1c(C(=O)O)cccc1[N+](=O)[O-],-5.87%,–
COC(=O)CC#N,14%,–
C#CC(O)CCC (stereo not given),-0.328%,–
CCCCNc1c(C(=O)OCC)c(C)nc2c1cnn2CC,-3.03% [at 42.5 µM],–
Brc1ccccn1,3.17%,–
Cc1nc(Nc2ncc(C(=O)Nc3c(C)cccc3Cl)s2)cc(N2CCN(CCO)CC2)n1,–,9.44 µM (active)
